This is an account of results in PubChem BioAssay AID493033 (ICCB-Longwood Screening Facility, Harvard Medical School, 2011).

The campaign covered roughly 100,000 compounds. About 930 (0.93%) were called active. This is one part of a sample in which actives are shown more often than they occur. Rule as the data show it: active = inhibition mostly above about 56% (no sharp cut-off); inactive = mostly below about 77%.

Chain of Salicylate synthase (Mycobacterium tuberculosis (strain CDC 1551 / Oshkosh)) (P9WFX0 whole entry, looked up): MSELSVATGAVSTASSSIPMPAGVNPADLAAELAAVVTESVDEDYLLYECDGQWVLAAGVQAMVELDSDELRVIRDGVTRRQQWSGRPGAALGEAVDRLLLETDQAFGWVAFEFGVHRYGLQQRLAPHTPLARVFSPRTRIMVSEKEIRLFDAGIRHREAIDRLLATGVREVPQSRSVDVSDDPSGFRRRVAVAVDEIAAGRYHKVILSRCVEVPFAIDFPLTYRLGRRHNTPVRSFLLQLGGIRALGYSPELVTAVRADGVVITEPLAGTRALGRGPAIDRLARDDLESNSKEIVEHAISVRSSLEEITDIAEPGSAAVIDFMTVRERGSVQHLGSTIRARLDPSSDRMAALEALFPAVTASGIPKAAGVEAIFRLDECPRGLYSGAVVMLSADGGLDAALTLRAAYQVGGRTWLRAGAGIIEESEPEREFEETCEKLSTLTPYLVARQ

This experiment addresses Salicylate synthase (Mycobacterium tuberculosis (strain CDC 1551 / Oshkosh)) (UniProt P9WFX0). The experiment can be described thus: inhibitors of M. tuberculosis MbtI – biochemical, fluorescence intensity, primary screen (AID 493033). The conditions noted are these: purified MbtI enzyme, fluorescence intensity read-out, stronger effect = higher value, concentration not given here.
On to `CCCn1c(SC(C(=O)NC(=O)NC)c2ccccc2)n[nH]c1=O` (configuration not stated), for which the inhibition was -3.85% (inactive).
Then `O=C1c2ccccc2C(=O)N1CNc1ccccc1C1CC1`, with -16.8% (inactive).
Then `CNCC(=O)Nc1ccc(OC)cc1`, with -7.3% (inactive); and `Cc1[nH]c(=O)[nH]c(=O)c1NC(=O)CSc1nc2c(C)cccc2cc1C#N`, with -1.15% (inactive); and `N=C1N=C(N)C(Cc2ccccc2)S1` (configuration not stated), with 84.2% (active).
Then `O=C(CSc1nccn1-c1ccc(F)cc1)Nc1ccccc1`, with 9.1% (inactive).
`CCc1ccc(N(C(C)=O)c2nc(CSc3nnc4n3CCCCC4)cs2)cc1`: the inhibition is -11.7% (inactive).
Then `O=C1CCN(C(=S)NCCc2ccccc2)CC1`, with 14.8% (inactive).
Then `Oc1ccc(CNc2ccccc2O)cc1`, with 92% (active).
Then `COc1cccc(CN(C)C(=O)/C=C/c2ccco2)c1OC`, with 9.5% (inactive); and `COc1cc(Br)c(CC(=O)N2CCOCC2)cc1OC`, with -8.25% (inactive).
In the case of `Cc1ccc(NC(N)=O)cc1`, the inhibition is -7.15% (inactive).
Then `COc1ccc(Cc2n[nH]c(=S)n2NC(=O)Nc2ccc(C)cc2)cc1`, with 92.9% (active); and `O=C(NC1=NCCS1)c1ccccn1`, with -4.65% (inactive); and `COc1ccc(NC(=S)N2CCCCC2)cc1`, with -6.7% (inactive).
In the case of `N#C/C(=C\c1cc2ccccc2nc1N1CCOCC1)C(=O)Nc1ccc2c(c1)OCCO2`, the inhibition is 12% (inactive).
Then `COc1ccc(OC)c(NC(=O)CS)c1`, with 97.5% (active); and `NC(=O)c1nnc(Cc2ccc(Cl)cc2)o1`, with -6.1% (inactive); and `O=C(CSc1ccccc1)Nc1ccc(NC(=O)c2ccco2)cc1`, with 9.65% (inactive).
Then `O=C(C1CCNCC1)N1CCCCC1`, with 6.4% (inactive); and `CCOC(=O)N1CCN(C(=O)COC(=O)c2cccc(S(C)(=O)=O)c2)CC1`, with -7.25% (inactive); and `S=c1[nH]nc(NCCc2ccccc2)s1`, with 86.7% (inactive).
Then `Cc1onc(-c2ccccc2)c1C(=O)Nc1cccc(C(F)(F)F)c1`, with -4.15% (inactive).
Take `CCOC(=O)CSc1cc(C)nc(SCC(=O)OCC)n1`: the inhibition is 7.15% (inactive).
Then `O=C(NCC1CCN(c2ccc(S(=O)(=O)N3CCOCC3)cc2)CC1)Nc1cccc(F)c1`, with -7.4% (inactive).
Then `Cc1ccccc1NC(=O)COC(=O)c1ccccc1`, with 16.1% (inactive).
Then `COc1cc2c(cc1OC)C(c1cc3cc4c(cc3[nH]c1=O)OCO4)N(C(=O)C1CCC1)CC2` (configuration not stated), with 87.5% (inactive).
